Read-out in test [1]: Monokine induced gamma interferon (MIG), CXCL9 (gene 4283)
Briefly: BSK_hDFCGF_MIG: BioMAP Diversity Plus: hDFCGF Assay for Monokine induced gamma interferon (MIG) Biomarker Activity (AID 2283063). To be noted: primary human foreskin fibroblasts; actives raise or lower the signal. The essentials:
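Human primary foreskin fibroblasts in the hDFCGF system, exposed to test chemical for 24 h; MIG measured by ELISA. Bidirectional curve fitting against DMSO negative control as activity baseline.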

Read-out in test [2]: Matrix Metallopeptidase 1 (MMP1), MMP1 (gene 4312)
Briefly: BSK_hDFCGF_MMP1: BioMAP Diversity Plus: hDFCGF Assay for Matrix Metallopeptidase 1 (MMP1) Biomarker Activity (AID 2283064). To be noted: primary human foreskin fibroblasts; actives raise or lower the signal. The essentials: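 Primary human foreskin fibroblasts in the hDFCGF system were dosed with test chemical, and MMP1 was measured by ELISA 24 h later. Values come from bidirectional curve fitting against the DMSO baseline.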

Read-out in test [3]: Plasminogen activator inhibitor-1 (PAI1), SERPINE1 (gene 5054)
Put plainly: BSK_hDFCGF_PAI1: BioMAP Diversity Plus: hDFCGF Assay for Plasminogen activator inhibitor-1 (PAI1) Biomarker Activity (AID 2283066). To be noted: primary human foreskin fibroblasts; actives raise or lower the signal. The procedure, abridged:
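Human foreskin fibroblast primary cells, 24 h chemical exposure; PAI-1 measured by ELISA. Bidirectional fitting relative to DMSO; parallel cultures stained with SRB for total protein to flag overt cytotoxicity.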

Read-out in test [4]: Intercellular Adhesion Molecule 1 (ICAM1), ICAM1 (gene 3383)
Briefly: BSK_KF3CT_ICAM1: BioMAP Diversity Plus: KF3CT Assay for Intercellular Adhesion Molecule 1 (ICAM1) Biomarker Activity (AID 2283067). To be noted: primary human keratinocytes with fibroblasts; actives raise or lower the signal. The essentials: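 Cell-surface ICAM-1 was measured by ELISA 24 h after dosing primary human skin keratinocytes co-cultured with fibroblasts. Parallel SRB staining tracked overt cytotoxicity. Gain or loss of signal was fitted relative to DMSO.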

Read-out in test [5]: Interferon-gamma inducible Protein 10 (IP10), CXCL10 (gene 3627)
Briefly: BSK_KF3CT_IP10: BioMAP Diversity Plus: KF3CT Assay for Interferon-gamma inducible Protein 10 (IP10) Biomarker Activity (AID 2283068). To be noted: primary human keratinocytes with fibroblasts; actives raise or lower the signal. The essentials: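 Signal is secreted/surface IP-10 by ELISA in a human primary skin co-culture of keratinocytes and foreskin fibroblasts, taken 24 h post-dosing; DMSO served as negative control.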

Test [6] is described as follows: BSK_KF3CT_SRB: Viability Assessment in the BioMAP Diversity Plus: KF3CT Assay (AID 2283069).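 Also: total protein by sulforhodamine B staining as a cytotoxicity measure; read 24 h after compound addition.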 To be noted: primary human keratinocytes with fibroblasts. The essentials: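 Human primary keratinocyte plus foreskin fibroblast co-culture exposed to chemicals for 24 h. Total protein measured by 0.1% sulforhodamine B staining after 10% TCA fixation, read at 560 nm; bidirectional fitting versus DMSO baseline.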

Read-out in test [7]: Interleukin-1 alpha (IL1a), IL1A (gene 3552)
Briefly: BSK_KF3CT_IL1a: BioMAP Diversity Plus: KF3CT Assay for Interleukin-1 alpha (IL1a) Biomarker Activity (AID 2283070). The following applies: primary human keratinocytes with fibroblasts; actives raise or lower the signal. The essentials: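 Human keratinocyte plus foreskin fibroblast primary co-culture, sampled 24 h after chemical dosing. IL-1a measured by ELISA; responses fitted bidirectionally against DMSO baseline (negative control), so gain or loss of signal both count.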

Read-out in test [8]: TIMP metallopeptidase inhibitor 2 (TIMP2), TIMP2 (gene 7077)
Briefly: BSK_KF3CT_TIMP2: BioMAP Diversity Plus: KF3CT Assay for TIMP metallopeptidase inhibitor 2 (TIMP2) Biomarker Activity (AID 2283071). The following applies: primary human keratinocytes with fibroblasts; actives raise or lower the signal. The procedure, abridged: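 Co-culture of human primary keratinocytes and foreskin fibroblasts, measured 24 h after chemical dosing. TIMP-2 quantified by ELISA and fitted in both directions relative to DMSO. Cytotoxicity checked in parallel cultures by SRB total-protein staining.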

Read-out in test [9]: Transforming growth factor beta 1 (TGFb1), TGFB1 (gene 7040)
Briefly: BSK_KF3CT_TGFb1: BioMAP Diversity Plus: KF3CT Assay for Transforming growth factor beta 1 (TGFb1) Biomarker Activity (AID 2283072). To be noted: primary human keratinocytes with fibroblasts; actives raise or lower the signal. The essentials:
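Human keratinocyte/foreskin fibroblast co-culture; TGF-b1 measured by ELISA 24 h after dosing, fitted bidirectionally versus DMSO. Cytotoxicity checked in parallel cultures by total protein (SRB staining, 560 nm).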

Read-out in test [10]: C-C motif chemokine 2 (Homo sapiens) (UniProt P13500)
Put plainly: BSK_KF3CT_MCP1: BioMAP Diversity Plus: KF3CT Assay for Monocyte Chemoattractant Protein 1 (MCP1/CCL2) Biomarker Activity (AID 2283073). The following applies: primary human keratinocytes with fibroblasts; actives raise or lower the signal. The essentials: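 ELISA read-out of MCP-1, 24 h post-dose, in primary human skin keratinocytes co-cultured with fibroblasts. Parallel SRB staining monitors cytotoxicity; changes fitted both directions relative to DMSO.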

Read-out in test [11]: Matrix Metallopeptidase 9 (MMP9), MMP9 (gene 4318)
Briefly: BSK_KF3CT_MMP9: BioMAP Diversity Plus: KF3CT Assay for Matrix Metallopeptidase 9 (MMP9) Biomarker Activity (AID 2283074).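 As to AC50: MMP9 protein level quantified by ELISA in the co-culture.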 The following applies: primary human keratinocytes with fibroblasts; actives raise or lower the signal. The procedure, abridged: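 Keratinocyte plus foreskin fibroblast human primary skin co-culture was dosed with chemical and MMP-9 was quantified by ELISA 24 h later. Bidirectional curve fitting used DMSO as negative control and activity baseline.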

Read-out in test [12]: urokinase plasminogen activator (uPA), PLAU (gene 5328)
Put plainly: BSK_KF3CT_uPA: BioMAP Diversity Plus: KF3CT Assay for urokinase plasminogen activator (uPA) Biomarker Activity (AID 2283075). To be noted: primary human keratinocytes with fibroblasts; actives raise or lower the signal. The essentials: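 Human keratinocyte plus foreskin fibroblast primary co-culture exposed to chemical for 24 h. uPA levels were quantified by ELISA, and activity was fitted bidirectionally against a DMSO negative-control baseline.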

Read-out in test [13]: CD40, CD40 (gene 958)
Put plainly: BSK_LPS_CD40: BioMAP Diversity Plus: LPS Assay for CD40 Biomarker Activity (AID 2283076). The following applies: primary human HUVEC with PBMC; actives raise or lower the signal. The procedure, abridged:
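In the LPS system of human endothelial cells with peripheral blood mononuclear cells, CD40 levels were read by ELISA 24 h post-treatment. Signal changes in either direction were fitted against the DMSO baseline, with parallel SRB protein staining.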

Read-out in test [14]: E-selectin (Homo sapiens) (UniProt P16581)
Briefly: BSK_LPS_Eselectin: BioMAP Diversity Plus: LPS Assay for Eselectin Biomarker Activity (AID 2283077). To be noted: primary human HUVEC with PBMC; actives raise or lower the signal. The essentials: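 E-selectin ELISA on LPS-stimulated endothelial cell/PBMC co-cultures, read 24 h post-treatment; gains and losses fitted against DMSO. Parallel SRB staining (0.1% SRB after 10% TCA fixation, 560 nm) flags overt cytotoxicity.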

Read-out in test [15]: Interleukin-8 (IL8), CXCL8 (gene 3576)
Put plainly: BSK_LPS_IL8: BioMAP Diversity Plus: LPS Assay for Interleukin-8 (IL8) Biomarker Activity (AID 2283078). To be noted: primary human HUVEC with PBMC; actives raise or lower the signal. The essentials:
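ELISA read-out of IL-8 after 24 h chemical treatment of LPS-activated endothelial/PBMC human primary co-cultures. Changes either up or down relative to DMSO; overt cytotoxicity checked by sulforhodamine B staining in parallel wells.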

Test [16] in a line: BSK_LPS_SRB: Viability Assessment in the BioMAP Diversity Plus: LPS Assay (AID 2283079).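 Also: total protein by sulforhodamine B absorbance as a cytotoxicity measure; measured one day after compound addition.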 The following applies: primary human HUVEC with PBMC. The essentials: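 SRB viability endpoint: cells fixed with 10% TCA, stained with 0.1% SRB, read at 560 nm, 24 h post-dose. HUVEC/PBMC co-culture; signal change in either direction scored relative to DMSO.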
Read-out in test [17]: Interleukin-1 alpha (IL1a), IL1A (gene 3552)
Briefly: BSK_LPS_IL1a: BioMAP Diversity Plus: LPS Assay for Interleukin-1 alpha (IL1a) Biomarker Activity (AID 2283080). The following applies: primary human HUVEC with PBMC; actives raise or lower the signal. The essentials: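 Readout is IL-1a level by ELISA, 24 h post-dose, fitted as gain or loss relative to DMSO. System: LPS-activated human primary co-culture of vascular endothelium and peripheral blood mononuclear cells, with parallel SRB total-protein cytotoxicity.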

Read-out in test [18]: Monocyte Chemoattractant Protein-1 (MCP1), CCL2 (gene 6347)
Briefly: BSK_LPS_MCP1: BioMAP Diversity Plus: LPS Assay for Monocyte Chemoattractant Protein-1 (MCP1) Biomarker Activity (AID 2283081).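 As to AC50: secreted MCP-1 protein quantified by ELISA in culture supernatant.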 To be noted: primary human HUVEC with PBMC; actives raise or lower the signal. The essentials:
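Secreted MCP-1 read by ELISA at 24 h post-dosing in an LPS-activated co-culture of endothelial cells with peripheral blood mononuclear cells. Fits run in both directions, DMSO as baseline; parallel SRB staining tracks overt cytotoxicity.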

Read-out in test [19]: TIMP metallopeptidase inhibitor 1 (TIMP1), TIMP1 (gene 7076)
Briefly: BSK_hDFCGF_TIMP1: BioMAP Diversity Plus: hDFCGF Assay for TIMP metallopeptidase inhibitor 1 (TIMP1) Biomarker Activity (AID 2283062). To be noted: primary human foreskin fibroblasts; actives raise or lower the signal. The procedure, abridged: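 TIMP-1 measured by ELISA 24 h after chemical dosing of primary human skin fibroblasts, with gain or loss fitted relative to DMSO. Parallel SRB staining (560 nm) monitored overt cytotoxicity.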

Read-out in test [20]: Vascular cell adhesion molecule 1 (VCAM1), VCAM1 (gene 7412)
Briefly: BSK_hDFCGF_VCAM1: BioMAP Diversity Plus: hDFCGF Assay for Vascular cell adhesion molecule 1 (VCAM1) Biomarker Activity (AID 2283065).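 Also: VCAM-1 protein level quantified by ELISA after 24 h chemical exposure.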 To be noted: primary human foreskin fibroblasts; actives raise or lower the signal. The procedure, abridged: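 ELISA readout of VCAM-1 on human dermal fibroblast primary cultures, 24 h after chemical exposure. Gain or loss of signal fitted in both directions against DMSO baseline.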

The source made the active and inactive calls. The calls were made as follows: active = hit-call score of the fitted dose curve at least 0.9, where 1 is the maximum; inactive = score below 0.9.

Chain of E-selectin (Homo sapiens) (P16581 whole entry, looked up): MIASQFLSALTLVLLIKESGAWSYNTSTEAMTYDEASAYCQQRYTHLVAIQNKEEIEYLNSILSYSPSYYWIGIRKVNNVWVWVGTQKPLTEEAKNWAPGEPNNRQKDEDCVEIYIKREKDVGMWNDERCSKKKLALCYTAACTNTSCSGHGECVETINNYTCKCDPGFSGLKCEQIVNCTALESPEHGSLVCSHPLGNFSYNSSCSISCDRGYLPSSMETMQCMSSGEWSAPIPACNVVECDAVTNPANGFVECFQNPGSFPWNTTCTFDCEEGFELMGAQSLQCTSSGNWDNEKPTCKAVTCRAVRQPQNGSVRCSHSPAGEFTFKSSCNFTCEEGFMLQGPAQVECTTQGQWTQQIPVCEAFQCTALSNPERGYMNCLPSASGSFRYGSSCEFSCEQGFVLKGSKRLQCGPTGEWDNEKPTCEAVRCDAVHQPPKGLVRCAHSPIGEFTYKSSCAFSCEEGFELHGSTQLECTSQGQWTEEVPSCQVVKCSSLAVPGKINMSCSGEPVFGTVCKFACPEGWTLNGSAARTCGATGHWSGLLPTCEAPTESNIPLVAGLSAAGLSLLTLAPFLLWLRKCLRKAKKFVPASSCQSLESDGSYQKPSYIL

On to `c1ccc2c(c1)oc1ccccc12`, for which the result in test [1], in [2], in test [3], in [4], in test [5] and in test [6] was inactive. In addition, the outcome in test [7], in test [8], in test [9], in [10], in test [11] and in test [12] was inactive. The outcome in test [13], in [14], in test [15], in test [16], in [17] and in test [18] was inactive.

Consider `O=C1CCCO1`, for which the result in test [19], in [1], in test [3], in test [4], in test [5] and in test [6] was inactive. Further, the outcome in [7], in [8], in test [9], in test [10], in test [11] and in test [12] was inactive. Also, the outcome in [13], in [14], in test [15], in test [16], in test [17] and in [18] was inactive.

As usually defined, the AC50 is the concentration giving half of the maximal activity seen. For the compound `COc1cc(C=O)cc2c1[C@H](COC(N)=O)[C@]1(OC(C)=O)ON2C[C@H]2[C@@H]1N2C(C)=O`, the AC50 in test [19] is 1.48 µM (active); in test [1], 1.25 µM (active); in test [3] it was 144 nM (active); in test [4] it was 11.6 µM (active); in [5] it was 13 µM (active); in test [6] it was 3.36 µM (active). Moreover, the AC50 in test [7] was 20 µM (active); in test [8] it was 2.26 µM (active); in test [9], 2.21 µM (active); in test [10], 1.1 µM (active); in test [11] it was 2.07 µM (active); in [12], 11.4 µM (active). For the same compound, the AC50 is 20 µM (active) in test [13]; 10.6 µM (active) in test [14]; 13.3 µM (active) in test [15]; 6.69 µM (active) in [16]; 19.7 µM (active) in test [17]; 5.86 µM (active) in test [18].

For `ClC1=C(Cl)[C@]2(Cl)[C@H]3[C@H]([C@@H]4C=C[C@H]3C4)[C@@]1(Cl)C2(Cl)Cl`, the AC50 in [1] was 16.4 µM (active); in [20], 10.1 µM (active); in test [4], 15.5 µM (active); in test [5], 14.5 µM (active); in test [6] it was 30.6 µM (active); in [8], 20 µM (active). The AC50 is 22.4 µM (active) in test [9]; 22.3 µM (active) in test [10]; 11.6 µM (active) in test [11]; 28.7 µM (active) in [12]; 32.1 µM (active) in [13]; 33.5 µM (active) in test [14]. The AC50 in test [15] was 33.8 µM (active); in test [16], 30.5 µM (active); in test [17], 28.9 µM (active); in test [18], 36.8 µM (active).

On to `O=Cc1ccco1`, for which the result in test [19], in test [1], in test [4], in [5], in test [6] and in [7] was inactive. Also, the outcome in test [8], in [9], in test [10], in [11], in test [12] and in test [13] was inactive. Also, the result in test [14], in [15], in [16], in test [17] and in test [18] was inactive.

Take `Nc1ccc(Oc2ccc(N)cc2)cc1`: the result in test [19], in test [1], in test [3], in test [4], in test [5] and in test [6] was inactive. For the same compound, the outcome in test [7], in test [8], in test [9], in [10], in test [11] and in test [12] was inactive. In addition, the result in test [13], in test [14], in test [15], in test [16], in [17] and in test [18] was inactive.

These data come from PubChem BioAssay (EPA / NIEHS).
